SMILES strings stand for the structures. In all, about 52,000 compounds went through this assay and about 4,300 (8.3%) were called active. Cut-off read from the data, not from the text of the source: active = survival mostly below about 52% (no sharp cut-off); inactive = mostly above about 56%. The entries come from a sample that favours actives as a whole.

The subject of this experiment is DeltatarO mutant. Description: growth inhibition of S. aureus wild type versus tarO mutant, primary screen, teichoic acid synthesis inhibitors, RN4220, OD600 (AID 463173). The settings on record: OD600, 18 h, stronger effect = lower value, screened at 18.75 µg/mL (by protocol).
Consider `COc1ccc(C(=O)Nc2nc3n(n2)C(c2ccc(F)cc2)C=C(c2ccc(Cl)cc2)N3)cc1` (stereo unspecified), for which the survival is 54% (inactive). Next, `CCS(=O)(=O)N1CCc2cc(C(=O)Nc3ccc(C)c(Cl)c3)ccc21`: 98% (inactive); `COc1ccc(Nc2oc(/C=C/c3ccc(OC)c(OC)c3)nc2C#N)cc1`: 73% (inactive). The result for `Cc1oc(-c2ccccc2F)nc1CSCC(=O)N1CCN(c2ccccc2)CC1` reads 62% (inactive); that for `O=C1CN(C(=O)Nc2ccccc2Cl)C(c2ccccc2)c2c(sc3c2CCCC3)N1` (stereo unspecified), 73% (inactive). Next, `COC(=O)CN(c1ccccc1Cl)S(C)(=O)=O`: 52% (inactive); `CCC(O)c1nc2ccccc2n1CCOc1cc(C)cc(C)c1` (stereo unspecified): 100% (inactive).

Regarding `COc1ccc(-c2cc(C)no2)cc1S(=O)(=O)N1CCc2ccccc21`, the survival was 67% (inactive). Next, `Cc1ccc(CNC(=O)c2cnc(N3CCCCC3)c3ccccc23)cc1`: 80% (inactive); `Cc1cccc(OC2CCS(=O)(=O)C2)c1` (stereo unspecified): 87% (inactive); `O=C(Nc1cccc(F)c1)/C(=C\c1cccs1)NC(=O)c1cccs1`: 79% (inactive).

With `CCOC(=O)c1cc(-c2ccccc2)n(CC(=O)NCc2ccc(C)cc2)c1C`, the survival is 37% (active). The result for `Cc1ccnc(NC(c2cc(C)ccc2O)c2ccc3cccnc3c2O)c1` (stereo unspecified) reads 4% (active); that for `CCCCCNC(=O)c1ccc2c(c1)ncn2-c1cccc(C)c1`, 0% (active). Take `CN1C(=O)CC(=O)N(C)c2cc(S(=O)(=O)N(C)Cc3ccccc3)ccc21`: the survival is 3% (active). Next, `Cc1ccc(NC(=O)/C(C#N)=C/c2ccc(C(C)C)cc2)cc1C`: 81% (inactive); `O=C(CCn1c(=O)c2cccn2c2ccc(F)cc21)NCCc1ccccc1Cl`: 52% (inactive). The result for `CCOC(=O)c1ccc(N2C(=O)c3n[nH]c(-c4cccs4)c3C2c2cccc(F)c2)cc1` (stereo unspecified) reads 105% (inactive); that for `O=c1cc(COc2ccccc2Cl)nc2scc(-c3ccccc3)n12`, 81% (inactive). The result for `O=S(=O)(Nc1ccc(Cl)cc1)c1cccc(S(=O)(=O)c2ccc(Cl)c(Cl)c2)c1` reads 37% (active). For `Cc1cc(C)cc(C(=O)NCC(c2ccc(N(C)C)cc2)N2CCCC2)c1` (stereo unspecified), the survival is 95% (inactive). The result for `CN1CCN(Cn2c(O)c(N=NC(=O)c3ccc(Br)cc3)c3cc(Br)ccc32)CC1` reads 87% (inactive); that for `Cc1ccc(NC2(c3ccccc3)C(=O)c3ccccc3C2=O)cc1F`, 58% (active). For `COc1cccc(NC(=O)C(Cc2ccccc2)N2Cc3ccccc3C2=O)c1` (stereo unspecified), the survival is 66% (inactive). The result for `Cn1cc(S(=O)(=O)N2CCCCCC2)cc1C(=O)Nc1ccc(Cl)c(C(F)(F)F)c1` reads 67% (inactive); that for `COc1ccc(OC)c(CNC(=O)c2c3c(nc4ccccc24)C(=O)N(C2CCCCC2)C3)c1`, 93% (inactive); that for `Cc1ccc(Sc2c(C(=O)NCc3ccccc3C)[nH]c3ccccc23)cc1`, 77% (inactive).

On to `CCC(=O)N1c2ccc(S(=O)(=O)CCC(=O)NCc3ccccc3OC)cc2CC1C` (stereo unspecified), for which the survival is 90% (inactive).

Regarding `CCOC(=O)N1CCN(Cc2nc3cc(NC(=O)c4ccccc4Cl)ccc3n2C(C)C)CC1`, the survival was 70% (inactive). The result for `CCOC(=O)c1cnc2c(C)cc(C)cc2c1NCCN1CCOCC1` reads 32% (active). The result for `O=C(Nc1c(C(=O)N2CCN(c3ccccc3F)CC2)oc2ccccc12)c1ccco1` reads 69% (inactive). Next, `CCn1cnc2sc(C(=O)Nc3ccccc3)c(C)c2c1=O`: 87% (inactive). Take `Cc1ccc(-c2nc(CS(=O)CC(=O)N3CCN(c4ccc(Cl)cc4)CC3)c(C)o2)cc1` (stereo unspecified): the survival is 80% (inactive). Next, `COc1ccc(CC(=O)NCCc2csc(-c3ccc(C(F)(F)F)cc3)n2)cc1`: -5% (active); `Cc1ccccc1CN(Cc1ccco1)C(=O)c1cc2ccccc2oc1=O`: 44% (active); `Cn1c(=O)n(C)c2cc(N3CCCCC3)c(NC(=O)Nc3ccc(Br)cc3)cc21`: 88% (inactive). The result for `CCn1c2ccccc2c2cc(NC(=O)COc3ccc(C)c(C)c3)ccc21` reads 119% (inactive); that for `CC(C)(C)C1CCc2c(sc(NC(=O)c3cccc(Cl)c3)c2C(N)=O)C1` (stereo unspecified), 70% (inactive); that for `CC1=C(C(N)=O)C(c2cccc(Br)c2)n2nc(SCc3ccccc3)nc2N1` (stereo unspecified), 76% (inactive). Next, `Cc1ccc(NC(=O)CSc2nc3n[nH]c(C)c3c(=N)n2-c2cccc(C)c2)cc1`: -5% (active); `CCc1ccc(OCCSc2nc3ccccc3n2CC(=O)N2CCCCC2)cc1`: 40% (active). In the case of `CC1=C(C(=O)NCc2ccccc2Cl)C2(CCCCCC2)OC1=O`, the survival was 49% (inactive). Next, `COCC(=O)Nc1nc(-c2ccccc2)cs1`: 112% (inactive); `Cc1nc2cc(-c3cccc(F)c3)nn2c(C)c1CCC(=O)Nc1ccccc1C(N)=O`: 61% (inactive).

`Cc1c(Cl)cccc1-c1ccc(C(=O)Nc2ccc3oc(-c4cccnc4)nc3c2)o1`: the survival is 55% (inactive). The result for `CCc1ccc(NC(=O)CSc2cn(CC(=O)N3CCCC3)c3ccccc23)cc1` reads 97% (inactive); that for `CCN(CC)CCNC(=O)c1cc(-c2ccc(Br)s2)nc2ccccc12`, 28% (active). The result for `Cc1nc2nc(SCC(=O)NCc3ccccc3)nn2c(C)c1Cc1ccccc1` reads 8% (active); that for `CCOc1ccc(NC(=O)c2cnn3c2NC(c2ccccc2)=CC3c2cccc(OC)c2OC)cc1` (stereo unspecified), 62% (inactive). Next, `CSc1nnc2[nH]c(=O)cc(C)n12`: 69% (inactive).

As for `O=c1c2sc3ccccc3c2n(Cc2cccc(C(F)(F)F)c2)c(=O)n1Cc1ccccc1`, the survival is 67% (inactive).

Turning to `CCC(CC)C(=O)Nc1nnc(S(=O)(=O)N2CCc3ccccc32)s1`, the survival was 73% (inactive).

In the case of `Cc1ccc(CNC(=O)c2ccc(CS(=O)(=O)Cc3ccc(F)cc3)o2)cc1`, the survival was 77% (inactive). Next, `COc1ccc(C(=O)n2cnnc2N)cc1`: 103% (inactive).

In the case of `O=C(Nc1ccc(F)cc1F)C1CCN(c2ncccn2)CC1`, the survival was 58% (inactive). The result for `CCCCN1C(=O)c2[nH]nc(-c3ccccc3O)c2C1c1cccc(OCc2ccccc2)c1` (stereo unspecified) reads 18% (active). As to `CCCCOc1ccc(C2c3c(-c4ccccc4O)n[nH]c3C(=O)N2Cc2ccncc2)cc1OC` (stereo unspecified), the survival is 61% (inactive). With `Cc1ccc2c(c1)-c1onc(C(=O)N(C)c3cccc(C(F)(F)F)c3)c1CO2`, the survival was 108% (inactive). Next, `CCCCN(CC)CCNC(=O)Cn1c(=O)c2cccn2c2cccnc21`: 80% (inactive); `Cc1ccc(C(=O)CSc2nc3cc(C(=O)NC4CCCC4)ccc3c(=O)n2CC2CCCO2)c(C)c1` (stereo unspecified): 91% (inactive); `CCOc1ccc(NC(=O)Cn2cc(C(=O)c3ccccc3)c(=O)c3cc4c(cc32)OCCO4)cc1`: 73% (inactive). The result for `Cc1ccc(OCC(=O)NCC(=O)OCc2cc(=O)n3nc(C)sc3n2)cc1` reads 90% (inactive); that for `COc1ccc(-c2cn3c(n2)sc2cc(C(=O)NCCCN4CCCCCC4)ccc23)cc1`, 64% (inactive); that for `O=C(Nc1ccccc1C(F)(F)F)N1CCN(c2ccc3nnc(-c4ccc(F)cc4)n3n2)CC1`, 58% (inactive). As to `O=C(Nc1ccccc1Cl)c1cc2c(-c3ccccc3)nn(-c3ccccc3)c2s1`, the survival was 56% (inactive). Next, `Cn1c(SCC(N)=O)nnc1-c1ccc(S(=O)(=O)N2CCCC2)cc1`: 79% (inactive); `CCN(C(=O)c1cc2c(Cl)nc3ccccc3c2s1)c1cccc(Cl)c1`: 60% (inactive). As to `COc1cccc(N2C(=O)CSC23C(=O)N(Cc2ccccc2)c2ccccc23)c1` (stereo unspecified), the survival was 80% (inactive). The result for `CCc1nnc(NC(=O)c2nc(S(C)(=O)=O)ncc2Cl)s1` reads 66% (inactive); that for `Cc1ccc(CNC(=O)CCCN2C(=O)COc3ccc(C)cc32)cc1`, 85% (inactive). `CCOc1ccc(C2c3c(-c4ccccc4O)n[nH]c3C(=O)N2Cc2cccnc2)cc1OC` (stereo unspecified): the survival is 90% (inactive).

`CCCCOC(=O)c1ccc(NC(=O)c2ccc3c(c2)CCN3S(C)(=O)=O)cc1`: the survival is 96% (inactive).

Consider `Cc1cccc(-c2nc3c4ccccc4nc(N4CCN(c5cccc(Cl)c5)CC4)n3n2)c1`, for which the survival was 71% (inactive). For `COc1ccc(-c2noc(-c3ccc(N4CCN(c5ccccc5)CC4)c([N+](=O)[O-])c3)n2)cc1`, the survival was 49% (inactive). Next, `O=C(Nc1nc2n(n1)C(c1ccc(F)cc1)C=C(c1ccc(Cl)cc1)N2)c1ccc([N+](=O)[O-])cc1` (stereo unspecified): 64% (inactive). Next, `O=C(NCc1ccccc1Cl)C1CCCN(C(=O)c2cnn(-c3ccc(F)cc3)c2-n2cccc2)C1` (stereo unspecified): 67% (inactive); `Cc1ccc(CNC(=O)c2nc(S(=O)(=O)Cc3ccc(C)cc3)ncc2Cl)cc1`: 41% (active). With `CCOc1ccc(-c2cn3c(n2)sc2cc(C(=O)NCCCc4ccccc4)ccc23)cc1`, the survival is 72% (inactive).

`COC(=O)c1ccc(NC(=O)C(C)N2Cc3ccccc3C2=O)cc1` (stereo unspecified): the survival was 66% (inactive).

On to `COc1ccc(-c2cc(C(F)(F)F)nc(NCCc3ccccc3)n2)cc1`, for which the survival was 1% (active).

On to `O=C1CCSC2(C(=O)N(Cc3ccc(F)cc3)c3ccccc32)N1c1ccc(F)c(F)c1` (stereo unspecified), for which the survival was 83% (inactive). Next, `COc1ccc(N2CCN(C(=O)CCc3c(C)nc4cc(-c5ccc(OC)cc5OC)nn4c3C)CC2)cc1`: 104% (inactive); `COc1ccc(Cl)cc1NC(=O)CCc1c(C)nc2c(c1C)c(=O)n(C)c(=O)n2C`: 94% (inactive). Regarding `Cc1ccc(Cl)cc1NC(=O)C1CCC(CNS(=O)(=O)c2cccc3nsnc23)CC1` (stereo unspecified), the survival is 100% (inactive). Turning to `CC(=O)Nc1nonc1-c1nnc(SCc2ccc(F)cc2)n1C`, the survival is 44% (inactive). Next, `N#Cc1nc(COc2ccccc2Cl)oc1NCCc1ccccc1`: 48% (inactive); `O=C(Cn1c(=O)oc2cc(S(=O)(=O)N3CCCCCC3)ccc21)NCc1ccccc1Cl`: 78% (inactive); `COc1ccc(-c2c3c(=O)n(C)c(=O)n(C)c3c3n2-c2ccccc2NC3c2ccco2)cc1` (stereo unspecified): 50% (inactive). The result for `CC1CCN(c2nc(-c3ccc(Br)cc3)nc3ccccc23)CC1` reads 82% (inactive); that for `CCOc1ccc(CNC(=O)C2CCCN(c3nn4cc(-c5ccc(F)cc5)nc4s3)C2)cc1` (stereo unspecified), 67% (inactive); that for `COc1ccccc1N1CCN(C(=O)c2c(C)oc3ncn(CC(C)C)c(=O)c23)CC1`, 76% (inactive).

The values are drawn from PubChem BioAssay AID463173 (ICCB-Longwood Screening Facility, Harvard Medical School, 2010).
